# Data: PubChem BioAssay AID651640 (Broad Institute, 2012)
# The campaign covered roughly 350,000 compounds. About 6,000 (1.7%) were called active. About 5% were inconclusive and are not listed. Shown is part of a subset that was picked to be rich in actives. Unmarked numbers belong to inactive results. No stated cut-off is given here; in the data, active means CPE inhibition above about 20% (passing the limit was not always enough); inconclusive means no clear call, values can overlap the other calls; tested in BHK-21 cells.
# Test: protection of cells from dengue 2 killing – plate reader, single concentration, primary screen (AID 651640);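 further: 0% = median of neutral control wells and 100% = median of positive control wells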
# Settings: DENV2-infected cells, cytopathic effect rescue, at 9.99 µM, active compounds read high
row,Compound,CPE inhibition
1,C/C=C/c1ccc(C2[C@@H]3CN(Cc4cncnc4)C[C@H]2N3)cc1 (stereo not given in full),3.65%
2,COc1ccc(C2C=C(C)Oc3c2c(=O)oc2ccccc32)cc1OC (stereo not given),-10.4%
3,O=C(NC1CCCCC1)N1Cc2cc(N3CCCCC3)ccc2-n2nncc2C1,18.7%
4,O=C(Cc1ccncc1)N1CCCCN2[C@@H](CO)[C@H](c3ccc(-c4ccncc4)cc3)[C@@H]2C1,8.4%
5,C[C@]12CCCCC1=CC(=O)C1C2CC[C@@]2(C)C1C[C@@H](F)[C@@H]2O (stereo not given in full),-4.28%
6,CC(=O)NCC1=C(c2ccc3ccccc3c2)C[C@@H]2CC[C@H]1N2Cc1ccco1,-2.04%
7,O=C(c1ccccc1)C(O)(CN1CCCCC1)c1ccccc1 (stereo not given),9.29%
8,O=C(NCC1=C(c2ccc3ccccc3c2)C[C@@H]2CC[C@H]1N2Cc1ccco1)c1cccs1,0.357%
9,O=C(CCC(=O)N1C[C@H]2C[C@@H](C1)c1cccc(=O)n1C2)NCc1ccccc1C(F)(F)F,25.4% (active)
10,COc1ccccc1NC(=O)N1C[C@@H]2C[C@@H](C1)c1cccc(=O)n1C2,7.15%
11,Clc1ccc([C@@H]2CC3CCC2N3)cn1 (stereo not given in full),2.65%
12,CC(C)CN1Cc2cc(N3CCCCC3)ccc2-n2nncc2C1,-1.07%
13,CCOC(=O)[C@]12Cc3ccccc3[C@H]1N(C1CCCCC1)C(=O)c1cc(OC)ccc12,12.6%
14,O=C1/C(=C\c2ccc3c(c2)OCO3)N2CCC1CC2,-2.2%
15,CS(=O)(=O)N1CCC2CCNC2C1 (stereo not given),-6.24%
16,Cc1ccc(-n2c(C)cc(/C=C3\C(=O)NC(=O)N(C)C3=O)c2C)cc1C,-7.68%
17,c1cc2c(cc1C1OCC3C(c4ccc5c(c4)OCO5)OCC13)OCO2 (stereo not given),62% (active)
18,COc1cccc(-c2ccc([C@H]3[C@H]4CN(C(=O)Cc5ccncc5)CCCCN4[C@H]3CO)cc2)c1,9.07%

row,Compound,CPE inhibition
1,O=C(O)[C@H]1[C@H](CO)[C@H]2Cn3c(ccc(-c4ccccc4)c3=O)[C@@H]1N2S(=O)(=O)c1ccccc1F,0.732%
2,COc1ccc(C#Cc2ccc([C@H]3[C@H](CO)N4CCCCN(C(=O)Cc5ccccc5)C[C@@H]34)cc2)cc1,-26.2%
3,COC(=O)C1=C(c2ccc(F)cc2OCc2ccccc2)C[C@@H]2CC[C@H]1N2C(=O)NCc1ccc2[nH]ccc2c1,5.56%
4,C/C=C/c1ccc(C2[C@@H]3CN(S(C)(=O)=O)C[C@H]2N3)cc1 (stereo not given in full),62.5% (active)
5,COc1cccc(-c2ccc3n(c2=O)C[C@H]2[C@H](CO)[C@@H](C(=O)O)[C@@H]3N2C(=O)c2cnccn2)c1,0.125%
6,COc1ccc2c(c1)NP(=S)(c1ccccc1)N2 (stereo not given),1.27%
7,CCOC(=O)[C@]12Cc3cc(OC)ccc3[C@H]1N(C(C)C)C(=O)c1ccccc12,28.6% (active)
8,COC(=O)C1=C(c2ccc(F)cc2OCc2ccccc2)C[C@@H]2CC[C@H]1N2C(=O)NCc1ccc(C(C)(C)C)cc1,-10.5%
9,COc1cc(OC)cc(C(=O)NCCN2CCC3(CC2)C(=O)NCN3c2ccccc2)c1,5.39%
10,C[C@]12CCC3C(CC[C@H]4[C@H](O)[C@H](O)CC[C@]34C)C1CCC2=O (stereo not given in full),-1.57%
11,c1cc2c(cc1[C@H]1OC[C@H]3[C@@H]1CO[C@@H]3c1ccc3c(c1)OCO3)OCO2,-8.32%
12,Cc1cc(/C=C2/C(=O)NC(=O)N(Cc3ccco3)C2=O)c(C)n1-c1ccc(C(=O)O)cc1,-3.34%
13,O=S(=O)(c1ccccc1)N1CCC2CCNC2C1 (stereo not given),-0.751%
14,O=C(NC(=S)N1C[C@H]2C[C@H](C1)c1cccc(=O)n1C2)c1ccc(F)cc1,-11.6%
15,COC(=O)C1=C(c2ccc(F)cc2OCc2ccccc2)C[C@@H]2CC[C@H]1N2C(=O)NCc1ccc(Cl)cc1,91% (active)
16,Cc1ccnc(-n2c(C)cc(/C=C3\C(=O)NC(=S)N(C)C3=O)c2C)c1,47.7% (active)
17,COc1ccc(-c2ccc([C@H]3[C@H](CO)N4CCCCN(C(=O)Cc5ccncc5)C[C@@H]34)cc2)cc1,40.9% (active)
